Inconclusive results are not listed. A call without a number means that no potency is given here. Activity calls are given as the source filed them. Unless noted, calls come from the whole dose curve; as a rule, active = well fitted curve in the direction sought with a large enough effect; inconclusive = small, poorly fitted or top-dose-only effect, or another doubt; inactive = no such curve, though single readings can be large; an effect the other way counts as inactive or inconclusive.
Columns and labels:
[1] = Cell Viability - BJ (AID 421; calls by dose curve;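 note: potency is the fitted concentration of half-maximal effect; cells exposed to compound for 40 hours at 37 °C before readout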); conditions: BJ fibroblast viability, qHTS
How it was run: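 Luminescent ATP signal (CellTiter-Glo, 20 min at room temperature) served as the read-out of viable BJ cells after 40 hours of compound treatment. Responses were scaled between DMSO and 100 uM tamoxifen, and AC50 values were obtained by Hill modeling.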

[2] = Cell Viability - Jurkat (AID 426;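 active = dose-dependent loss of cell ATP signal giving a full or clear fitted curve, ranked by lower potency value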; note: potency is the fitted concentration of half-maximal effect); conditions: qHTS
How it was run: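 Seed 5000 Jurkat E6-1 cells/well; add compound; incubate 40 hr at 37 °C; add CellTiter-Glo; wait 20 min at room temperature; read luminescence. Fit concentration-response with Hill equation for AC50.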

[3] = Cell Viability - Hek293 (AID 427;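 active = compounds whose dose-response curve shows a full or clear partial loss of cell viability, called from curve shape rather than a numeric limit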;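 note: potency is the fitted concentration of half-maximal effect; cells exposed to compound for 40 hours at 37 °C before reading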); conditions: qHTS
How it was run: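 Luminescent ATP read-out (CellTiter-Glo, 20 min RT) after 40 hr compound exposure at 37 °C in complete medium. Signal normalized to DMSO (basal) and 100 uM tamoxifen (100% inhibition); concentration-response fitted with the standard Hill equation to give AC50.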

[4] = Cell Viability - HepG2 (AID 433; calls by dose curve;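 note: potency is the fitted concentration of half-maximal effect; potency for ATP loss meaning cytotoxicity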); conditions: qHTS
How it was run: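 HepG2 cells, 1500 per well, treated 40 hr at 37 °C in complete medium; viability from intracellular ATP by CellTiter-Glo luminescence. Normalized to DMSO and 100 uM tamoxifen; AC50 from Hill fit of qHTS concentration-response.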

[5] = Cell Viability - SK-N-SH (AID 435; calls by dose curve;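 note: potency is the fitted concentration of half-maximal effect; compound exposure lasted 40 h at 37 °C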); conditions: SK-N-SH neuroblastoma cell viability qHTS
How it was run: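 SK-N-SH neuroblastoma cells (1500/well) treated 40 h at 37 °C in complete medium; viability read as cellular ATP by CellTiter-Glo luminescence. Normalized to DMSO and 100 uM tamoxifen; AC50 from Hill fits of qHTS concentration-response.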

[6] = Cell Viability - Renal Proximal Tubule (AID 545); conditions: renal proximal tubule cells viability; series mostly up to 91.7 µM; note: nearly all actives have a fitted effect of over 40% in size
How it was run: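 Rat renal proximal tubule primary cells, 1000/well, exposed to compounds for 40 hr at 37 °C in complete medium; cellular ATP read by CellTiter-Glo luminescence. AC50 from concentration-response fitted with standard Hill equation.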

[7] = Cellular Toxicity (caspase-3) HUV-EC-C (AID 656); conditions: HUV-EC-C cells, caspase-3 activation (apoptosis), vehicle = 0, 100 µM tamoxifen = 100%; series mostly up to 92.2 µM
How it was run: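 HUV-EC-C cells (1000/well) in complete medium, compound-treated 16 h at 37 °C; caspase-3/7 activity read by Caspase-Glo 3/7 luminescence. Normalized to DMSO (basal) and 100 uM tamoxifen (100%); AC50 from Hill-equation concentration-response fits.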

[8] = Cellular Toxicity (caspase-3) SHSY5Y (AID 657); conditions: SH-SY5Y caspase-3 activation, DMSO zero, 10 µM staurosporine = 100%; series mostly up to 91.7 µM
How it was run: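 SH-SY5Y human neuroblastoma cells, 1500/well, exposed to compound for 16 hours at 37 °C in complete medium. Caspase-3/7 activity read by Caspase-Glo luminescence after 1 hr at room temperature, normalized to DMSO and 10 uM staurosporine; AC50 from Hill fit.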

[9] = Cellular Toxicity (caspase-3) MRC-5 (AID 659); conditions: MRC-5 cells, luminescence, normalized: DMSO 0%, 10 µM staurosporine 100%; series mostly up to 91.7 µM
How it was run: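 MRC-5 human normal lung fibroblasts, 1500 cells/well, treated 16 h at 37 °C in complete medium. Caspase 3/7 measured by Caspase-Glo luminescence after 1 h at room temperature. Normalized to DMSO and 10 uM staurosporine; AC50 from Hill fit.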

[10] = MultiTox-Fluor Cytotoxicity Assay - LYMP1-002 - Live Cells (AID 955); conditions: LYMP1-002 lymphoblastoid live-cell protease fluorescence viability; series mostly up to 46.1 µM
How it was run: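 Cytotoxicity in the human lymphoblastoid line LYMP1-002 is measured as loss of live-cell protease activity after 16 h treatment in complete culture medium. AC50 is derived from Hill-equation fits of qHTS concentration-response data.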

[11] = Cell Viability - LYMP1-003 - Assay at 24 hr (AID 963); conditions: LYMP1-003 lymphoblastoid cell viability; series mostly up to 92.2 µM
How it was run: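 Acute toxicity in LYMP1-003 lymphoblastoid cells: 24 hr compound treatment at 37 C, ATP measured with CellTiter-Glo after 30 min at room temperature. AC50 derived by fitting the Hill equation to qHTS titrations.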

[12] = Cell Viability - LYMP2-009 (AID 968); conditions: LYMP2-009 lymphoblastoid cell viability; series mostly up to 92.2 µM; note: nearly all actives have a fitted effect of over 55% in size
[13] = Cell Viability - LYMP2-017 (AID 972); conditions: LYMP2-017 lymphoblastoid cell viability; series mostly up to 92.2 µM;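 note: cells exposed to compound for 24 hours at 37 °C; nearly all actives have a fitted effect of over 55% in size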
How it was run: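 Steps: plate 2500 lymphoblastoid cells per well; incubate 5 hr at 37 C; add compound across a concentration series and incubate 24 hr at 37 C; add CellTiter-Glo and read luminescence after 30 min at room temperature; fit Hill curves for AC50.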

[14] = Cell Viability - LYMP2-025 (AID 976); conditions: LYMP2-025 lymphoblastoid cell viability; series mostly up to 92.2 µM
How it was run: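 In qHTS format, LYMP2-025 lymphoblastoid cells in complete culture medium received compound for 24 hr; ATP-based CellTiter-Glo signal gave viability, with AC50 derived by Hill equation.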

[15] = Cell Viability - LYMP2-016 (AID 984); conditions: LYMP2-016 lymphoblastoid cell viability, qHTS; series mostly up to 92.2 µM;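 note: cells exposed to compound for 24 hours at 37 °C; nearly all actives have a fitted effect of over 55% in size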
How it was run: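 Human lymphoblastoid LYMP2-016 cells, 2500 per well, treated with compounds for 24 h at 37 C. Viability read as intracellular ATP by CellTiter-Glo luminescence after 30 min at room temperature; AC50 from Hill fits of concentration-response.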

[16] = Cell Viability - LYMP2-024 (AID 988); conditions: LYMP2-024 lymphoblastoid cell viability; series mostly up to 92.2 µM; note: nearly all actives have a fitted effect of over 60% in size
How it was run: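 Acute toxicity is measured as concentration-dependent loss of intracellular ATP in a human lymphoblastoid line treated 24 hours at 37 C. Luciferase luminescence quantifies ATP; AC50 values come from standard Hill-equation modelling.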

[17] = qHTS Assay for Identification of Small Molecule Inducers of Hypoxia Response (AID 2120; active = well fitted curve in the direction sought with a large enough effect in the signal ratio, with a control signal flat, not every such curve was filed as active; the % refers to the signal ratio); conditions: hypoxia response reporter cells, beta-lactamase ratio readout; series mostly up to 104 µM
How it was run: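 Induction of beta-lactamase reporter activity was measured in CellSensor HRE-bla ME-180 cells after 17 h compound treatment at 37 degrees C, using CCF4 substrate and the 460nm/530nm emission ratio to derive AC50 values.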

[18] = qHTS assay for small molecule agonists of retinoid X receptor alpha signaling (AID 588544); conditions: HEK293T RXRa-UAS-bla, beta-lactamase reporter, 18 h; 530 nm emission
[19] = target: Peroxisome proliferator-activated receptor alpha (Homo sapiens) (UniProt Q07869); assay: qHTS assay for small molecule agonists of the peroxisome proliferator-activated receptor alpha (PPARalpha) signaling pathway (AID 651778); conditions: PathHunter PPARalpha complementation, chemiluminescence, 6 h; stronger effect = higher value
How it was run: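 Enzyme-fragment complementation assay in which ligand-bound PPARalpha translocates and forms an active enzyme that generates chemiluminescence. Cells were plated overnight, exposed to compound for 6 hr at 37 C, and then given detection reagent for 60 min at room temperature.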

[20] = qHTS assay for small molecule agonists of the antioxidant response element (ARE) signaling pathway measured by Nrf2-dependant transcriptional activity - cell viability counter screen (AID 720653; active = well fitted curve in the direction sought with a large enough effect in the repeat runs; an effect the other way counts as inactive or inconclusive); conditions: ARE-bla HepG2 viability, CellTiter-Glo ATP luminescence, 16 h; stronger effect = lower value
How it was run: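 ARE-bla HepG2 cells treated with compounds for 16 h at 37C; this counter screen measures viability as intracellular ATP by CellTiter-Glo luminescence after 30 min at room temperature.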

Chain of Peroxisome proliferator-activated receptor alpha (Homo sapiens) (Q07869 whole entry, looked up, the tested form may be a part): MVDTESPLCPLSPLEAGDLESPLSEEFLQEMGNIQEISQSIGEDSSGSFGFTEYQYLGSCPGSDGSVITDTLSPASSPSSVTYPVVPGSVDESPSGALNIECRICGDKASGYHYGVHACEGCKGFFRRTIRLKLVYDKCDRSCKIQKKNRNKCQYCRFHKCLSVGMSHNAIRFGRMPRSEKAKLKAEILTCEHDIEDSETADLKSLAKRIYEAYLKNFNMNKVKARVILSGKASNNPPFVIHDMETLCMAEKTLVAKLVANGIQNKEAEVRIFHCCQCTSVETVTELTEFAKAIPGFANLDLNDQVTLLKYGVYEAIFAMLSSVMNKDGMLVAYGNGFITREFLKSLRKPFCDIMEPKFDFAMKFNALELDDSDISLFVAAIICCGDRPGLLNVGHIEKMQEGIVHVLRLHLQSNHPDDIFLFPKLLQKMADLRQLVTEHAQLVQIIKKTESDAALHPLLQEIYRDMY

| SMILES | Potency [1] | Potency [2] | Potency [3] | Potency [4] | Potency [5] | outcome [6] | outcome [7] | outcome [8] | outcome [9] | outcome [10] | outcome [11] | Potency [12] | Potency [13] | Potency [14] | Potency [15] | Potency [16] | Potency [17] | max response [18] | max response [19] | max response [20] |
| --- | --- | --- | --- | --- | --- | --- | --- | --- | --- | --- | --- | --- | --- | --- | --- | --- | --- | --- | --- | --- |
| CC(C)Br | > 92 µM (inactive) | > 92 µM (inactive) | > 92 µM (inactive) | > 92 µM (inactive) | > 92 µM (inactive) | inactive | inactive | inactive | inactive | inactive | inactive | inactive | inactive | inactive | inactive | inactive | inactive | -8.42% | -8.27% (inactive) | -6.22% (inactive) |
| C=CCc1cc(OC)c2c(c1)OCO2 | > 92 µM (inactive) | > 92 µM (inactive) | > 92 µM (inactive) | > 92 µM (inactive) | > 92 µM (inactive) | inactive | inactive | inactive | inactive | inactive | inactive | inactive | inactive | inactive | inactive | inactive | inactive | -17.2% | 5.39% (inactive) | -2.49% (inactive) |
| Cl/C=C\Cl | > 92 µM (inactive) | > 92 µM (inactive) | > 92 µM (inactive) | > 92 µM (inactive) | > 92 µM (inactive) | inactive | inactive | inactive | inactive | inactive | inactive | inactive | inactive | inactive | inactive | inactive | inactive | -20.4% | -0.887% (inactive) | -3.68% (inactive) |
| C=COC(C)=O | > 92 µM (inactive) | > 92 µM (inactive) | > 92 µM (inactive) | > 92 µM (inactive) | > 92 µM (inactive) | inactive | inactive | inactive | inactive | inactive | inactive | inactive | inactive | inactive | inactive | inactive | inactive | -12.6% | -3.52% (inactive) | 7.83% (inactive) |
| CC(=O)NNc1ccccc1 | > 92 µM (inactive) | > 92 µM (inactive) | > 92 µM (inactive) | > 92 µM (inactive) | > 92 µM (inactive) | inactive | inactive | inactive | inactive | inactive | inactive | inactive | inactive | inactive | inactive | inactive | inactive | – | -1.86% (inactive) | 1.56% (inactive) |
| Cc1cccc(N)c1C | > 92 µM (inactive) | > 92 µM (inactive) | > 92 µM (inactive) | > 92 µM (inactive) | > 92 µM (inactive) | inactive | inactive | inactive | inactive | inactive | inactive | inactive | – | inactive | inactive | inactive | inactive | -3.13% | -1.4% (inactive) | 1.88% (inactive) |
| NNC(N)=S | > 92 µM (inactive) | > 92 µM (inactive) | > 92 µM (inactive) | > 92 µM (inactive) | > 92 µM (inactive) | inactive | inactive | inactive | inactive | inactive | inactive | inactive | inactive | inactive | inactive | inactive | inactive | – | -1.77% (inactive) | 16.5% (inactive) |
| OCCCCO | > 92 µM (inactive) | > 92 µM (inactive) | > 92 µM (inactive) | > 92 µM (inactive) | > 92 µM (inactive) | inactive | inactive | inactive | inactive | inactive | inactive | inactive | inactive | inactive | inactive | inactive | inactive | 1.71% | -0.393% (inactive) | -2.13% (inactive) |
| O=[N+]([O-])c1ccc(Cl)c(Cl)c1Cl | > 92 µM (inactive) | > 92 µM (inactive) | > 92 µM (inactive) | > 92 µM (inactive) | > 92 µM (inactive) | inactive | inactive | inactive | inactive | inactive | inactive | inactive | inactive | inactive | inactive | inactive | inactive | 3.54% | 10.7% (inactive) | -7.85% (inactive) |
| Cc1cnc[nH]1 | > 92 µM (inactive) | > 92 µM (inactive) | > 92 µM (inactive) | > 92 µM (inactive) | > 92 µM (inactive) | inactive | inactive | inactive | inactive | inactive | inactive | inactive | inactive | inactive | inactive | inactive | inactive | 2.59% | -0.863% (inactive) | -3.19% (inactive) |
| CCCCCc1cc(O)cc(O)c1 | > 92 µM (inactive) | > 92 µM (inactive) | > 92 µM (inactive) | > 92 µM (inactive) | > 92 µM (inactive) | inactive | inactive | inactive | inactive | inactive | inactive | inactive | inactive | inactive | inactive | inactive | inactive | 0.917% | -5.69% (inactive) | 8.35% (inactive) |
| O=P(OCCCl)(OCCCl)OCCCl | > 92 µM (inactive) | > 92 µM (inactive) | > 92 µM (inactive) | > 92 µM (inactive) | > 92 µM (inactive) | inactive | inactive | inactive | inactive | inactive | inactive | inactive | inactive | inactive | inactive | inactive | inactive | -20% | -2.47% (inactive) | 4.31% (inactive) |
